Data on 39 compounds can be found in PubChem BioAssay AID720517 (National Center for Advancing Translational Sciences (NCATS), 2013).

Records with an inconclusive call do not appear. Where a call stands in place of a potency, no number is given. Active and inactive are the calls of the source. Calls come from the whole dose curve; as a rule, active = well fitted activation curve with a large enough effect; inconclusive = small, poorly fitted or top-dose-only effect; inactive = flat fitted curve, though single readings scatter.
Potency is the fitted concentration of half-maximal effect.

The experiment in a line: qHTS for Inhibitors of Cell Surface uPA Generation: FP59 Counterscreen for Cherry-picked Compounds. As to conditions: FP59 anthrax toxin cytotoxicity counterscreen, cells; series mostly up to 115 µM. On the technique in general: qHTS replaces the single test concentration by a dilution series.
In the case of `COC(=O)COc1cc2ccccc2cc1C(=O)Nc1ccccc1`, the Potency entry is “inactive”.

Regarding `Cn1c(C2CCCCC2)nc2cc(N)ccc21`, the Potency entry is “inactive”.

Consider `COc1ccc(S(=O)(=O)N2CCN(Cc3ccccc3)CC2)c(C)c1`, for which the Potency entry was “inactive”.

On to `CC(C)N1CCc2c(sc(NC(=O)CCc3ccccc3)c2C(N)=O)C1`, for which the Potency result was “inactive”.

Turning to `Cc1ccc(-n2nc3c(c2NC(=O)c2ccc4c(c2)OCO4)CS(=O)C3)c(C)c1` (centres undefined), the Potency entry was “inactive”.

Turning to `C[C@H](CO)N1C[C@H](C)[C@@H](CN(C)C(=O)Nc2ccccc2)Oc2ccc(NC(=O)Cn3cnnn3)cc2C1=O`, the Potency result was “inactive”.

Regarding `COc1ccc(N2CCN(S(=O)(=O)c3ccc4c(c3)NC(=O)CS4)CC2)cc1`, the Potency result was “inactive”.

Take `COCCNC(=O)C(c1c[nH]c2ccccc12)N(C(=O)c1snc(C(N)=O)c1N)c1cccc(OC)c1` (centres undefined): the Potency result is “inactive”.

Turning to `CCCc1nn2c(=O)cc(CSCC(=O)Nc3ccccc3)nc2s1`, the Potency entry was “inactive”.

In the case of `NC(=O)CC[C@H](NC(=O)c1ccc(F)cc1)C(=O)OCC(=O)Nc1c(F)c(F)c(F)c(F)c1F`, the Potency result is “inactive”.

Take `O=C(Nc1ccc(NC(=O)c2ccco2)c(Cl)c1)c1ccccc1`: the Potency result is “inactive”.

Consider `COc1ccc(C(=O)NCCOC(C)C)cc1OC1CCN(C(C)=O)CC1`, for which the Potency entry is “inactive”.

Consider `COc1cccc(-n2c(SCC(=O)Nc3cc(C)on3)nc3c([nH]c4ccccc43)c2=O)c1`, for which the Potency result was “inactive”.

As for `C=CC1=C(C(=O)O)N2C(=O)[C@@H](NC(=O)/C(=N\O)c3csc(N)n3)[C@H]2SC1` (stereo in doubt), the Potency entry is “inactive”.

Turning to `CCCCNc1nnc(SCC(=O)c2c(N)n(CCC)c(=O)[nH]c2=O)s1`, the Potency result was “inactive”.

Regarding `COc1cc(CCC(=O)OCC(=O)NCc2ccccc2)cc(OC)c1OC`, the Potency result was “inactive”.

`O=C(CC1(O)C(=O)Nc2ccccc21)c1cccc(Br)c1` (centres undefined): the Potency result is “inactive”.

As to `COc1ccc(C(=O)NC(C)c2cnn(-c3ccccn3)c2C)o1` (centres undefined), the Potency result was “inactive”.

Consider `Cc1nc(C(=O)N2CCC(n3nccc3NC(=O)Nc3ccccc3Cl)CC2)cs1`, for which the Potency entry was “inactive”.

For `CC(C)C1Oc2ccccc2N(CC(=O)NC2CCCCC2)C1=O` (centres undefined), the Potency is 58.5 µM (active).

As for `COc1ccccc1N=Nc1c(C)[nH]n(-c2ccccc2)c1=O`, the Potency entry was “inactive”.

As for `COc1ccc(C2=Nc3ccccc3C2(O)CCN2C(=O)c3ccccc3C2=O)cc1` (centres undefined), the Potency result is “inactive”.

As to `O=C(O)c1ccc(-n2nnnc2SCc2cccc(Br)c2)cc1`, the Potency entry was “inactive”.

As for `CN(CC(=O)NCCCn1ccnc1)S(=O)(=O)c1ccc(Cl)cc1`, the Potency entry is “inactive”.

As to `O=C1[C@H]2[C@@H](c3ccc(F)cc3)N3C(=O)N(c4ccccc4)C(=O)[C@@]3(Cc3ccc(Cl)cc3)[C@H]2C(=O)N1C1CCCCC1`, the Potency result is “inactive”.

As for `Cc1cccc(CNc2ccc(C(CC(N)=O)NC(=O)c3cccc(Br)c3)cc2[N+](=O)[O-])c1` (centres undefined), the Potency result was “inactive”.

Consider `CCN(c1ccccc1)S(=O)(=O)c1ccc(NC(=O)c2ccco2)cc1`, for which the Potency entry was “inactive”.

For `CCc1ccccc1N1C(=O)CC(Sc2nccc(C)n2)C1=O` (centres undefined), the Potency result was “inactive”.

In the case of `Cc1ccc(C2=NS(=O)(=O)N(C)C(C(=O)NC3CCCC3)=C2)cc1`, the Potency result was “inactive”.

On to `COc1cc(CN2CCN(S(=O)(=O)c3ccccc3)CC2)cc(OC)c1OC`, for which the Potency result was “inactive”.

Turning to `S=C(Nc1ccccc1Cl)N1CCCC(c2ccccc2)=N1`, the Potency was 23.3 µM (active).

`CCCCCOC(=O)Nc1nnc(CCCCC)s1`: the Potency entry was “inactive”.

Take `COc1ccccc1NC(=O)Cn1ncc2c1-c1ccccc1OC2`: the Potency entry was “inactive”.

Turning to `COC(C[C@H](O)[C@H](C)[C@@H](O)COCc1ccccc1)OC`, the Potency entry was “inactive”.

`CN(C)C(=S)Nc1ccc(S(=O)(=O)N2CCCCC2)cc1`: the Potency entry is “inactive”.

On to `CCn1c(CNc2ccc(F)cc2)nnc1SCC(=O)Nc1ccccc1OC`, for which the Potency result was “inactive”.

As to `O=C(NCCOc1ccc(F)cc1)C1CCN(S(=O)(=O)c2ccccc2)CC1`, the Potency entry is “inactive”.

Take `Fc1ccc(N2CCN(c3nc(CN4CCOCC4)nc4scc(-c5ccccc5)c34)CC2)cc1`: the Potency entry was “inactive”.

For `CCOC(=O)Cc1csc(NC(=O)Nc2cccc(OC)c2)n1`, the Potency result is “inactive”.
